The text below walks through data of PubChem BioAssay (NCI).

The panel holds about 79,000 compounds, 15% with a hit somewhere; the sample as a whole holds those more often. A number with no mark means an inactive call. Active and inactive are the calls of the source. No stated cut-off is given here; in the data, active means growth inhibition above about 70%; inactive means the rest.

The first experiment in a line: NCI Yeast Anticancer Drug Screen. Data for the mlh1 strain (AID 171).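 Further: 0% = growth of vehicle-treated control cultures of the same strain.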 The conditions noted are these: S. cerevisiae mlh1 strain growth inhibition; at 100.0 µM; active compounds read high. In outline:
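Here the genetically defined yeast mutant is grown with each compound, and the extent to which its growth falls below that of vehicle-exposed cells is reported.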
As for `CCCc1cc(C(=O)OCC)cc(CCC)c1O`, the growth inhibition was 98% (active).

`CC(C)[N+]([O-])(CCCNc1c2ccccc2nc2cccc([N+](=O)[O-])c12)C(C)C`: the growth inhibition is 98% (active).

Turning to `COc1cc2c3c(cccc3c1)C(=O)N(CCN(C)C)C2=O`, the growth inhibition was 0%.

In the case of `NC(=O)NN=C(CS)CS`, the growth inhibition was 60%.

With `Cc1ccc(NC(=O)/C(Cl)=C(\Cl)C(=O)O)cc1C`, the growth inhibition is 99% (active).

In the case of `CCN(CC)CC[n+]1ccc2c(C)c3[nH]c4ccc(O)cc4c3c(C)c2c1`, the growth inhibition is 68%.

Regarding `CC(CC(C)(C)[N+](C)(C)C)[N+](C)(C)C` (stereo not drawn), the growth inhibition is 0%.

For `COc1ccc(OC)c2cc3ccccc3cc12`, the growth inhibition was 19%.

Regarding `Nc1ncncc1C(C1=C(O)COC1=O)C1=C(O)COC1=O`, the growth inhibition is 0%.

Take `CSC1=NNC(SC)=NN1`: the growth inhibition is 98% (active).

Take `Cc1c(Cl)ccc2c1S(=O)(=O)c1cccc(Cl)c1-2`: the growth inhibition is -2%.

With `[O-][n+]1c2ccc(O)cc2nc2ccc(Cl)cc21`, the growth inhibition was 78% (active).

With `COc1ccc2ccc3ccccc3c2c1C=O`, the growth inhibition is 29%.

Turning to `Nc1ccc2c(c1)C(=O)c1cccc(N)c1C2=O`, the growth inhibition is 85% (active).

For the molecule `O=C(c1ccc(Cl)cc1Cl)C(Cl)Cl`, the growth inhibition was 99% (active).

Take `COc1cc(C(=O)/C=C/c2ccccc2O)ccc1O`: the growth inhibition is 98% (active).

`O=Cc1cccc2ccc3ccccc3c12`: the growth inhibition was 98% (active).

Turning to `O=C(Nc1ccc(Cl)cc1)OCC#CCCl`, the growth inhibition is 98% (active).

Turning to `Cn1ccnc1Oc1ccc(Cl)cc1`, the growth inhibition was 98% (active).

`c1ccc2c(c1)C(=NCCCN1CCCCCC1)c1cccn1-2`: the growth inhibition is 96% (active).

Regarding `C/C(=N\O)C1CC2C=C(C#N)C1N(Cc1ccccc1)C2` (stereo not drawn), the growth inhibition was 0%.

With `O=[N+]([O-])C(=C(Sc1ccccc1)Sc1ccccc1)C(Cl)=C(Cl)Cl`, the growth inhibition is 74% (active).

For `CCCCCCCCCC/C=C\C(=O)O`, the growth inhibition is 97% (active).

Turning to `COc1ccc(N=C2C(=O)Nc3ccc(Br)cc32)cc1`, the growth inhibition was -18%.

Turning to `COc1ccccc1C(=O)OCC1CCCN2CCCCC12` (stereo not drawn), the growth inhibition is 98% (active).

In the case of `CC(C)(Br)C(=O)/C=C/c1ccc(Cl)c(Cl)c1`, the growth inhibition was 3%.

Regarding `Nc1ccccc1CC(O)C(=O)O` (stereo not drawn), the growth inhibition is 97% (active).

Consider `CC(=O)N/N=C/C(C)(C)C(C)(C)/C=N/NC(C)=O`, for which the growth inhibition is 91% (active).

Turning to `CN(C)c1nc2sc3c(c2c(=O)o1)CCCC3`, the growth inhibition is 31%.

As for `CC(C)OC(=O)Oc1ccccc1OC(=O)OC(C)C`, the growth inhibition is 3%.

As for `Cc1ccc(N)c(S)c1`, the growth inhibition was 97% (active).

Regarding `O=C(O)c1ccccc1NC(=S)c1ccccc1`, the growth inhibition is 62%.

Regarding `COC(=O)c1ccc(NCC2=CC(=O)C=CC2=O)cc1O`, the growth inhibition was 94% (active).

On to `NC(N)=N/N=C\c1c2ccccc2cc2ccccc12`, for which the growth inhibition is 93% (active).

As to `COC(=O)CSSCc1ccc([N+](=O)[O-])cc1`, the growth inhibition was 99% (active).

`CCS(=O)(=O)c1ccc(/C=C/C=N/NC(=S)NCC(C)C)cc1`: the growth inhibition was 41%.

As to `N#CC(C(=O)Nc1ccccc1)C1=C(Cl)C(=O)c2ccccc2C1=O` (stereo not drawn), the growth inhibition is 97% (active).

Regarding `C[C@H](CCC(=O)NN)[C@H]1CC[C@H]2[C@@H]3CC[C@@H]4C[C@H](O)CC[C@]4(C)[C@H]3CC[C@]12C`, the growth inhibition was 4%.

Turning to `CC[n+]1ccc2c(C)c3[nH]c4ccc(O)cc4c3c(C)c2c1`, the growth inhibition was 10%.

The nature of a further experiment: NCI Yeast Anticancer Drug Screen. Data for the sgs1 strain (AID 173).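 Further: 0% = growth of vehicle-only control cultures.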 The note with it: S. cerevisiae sgs1 mutant, at 1.2 µM, active compounds read high. In outline:
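Relative growth inhibition, referenced to vehicle, was determined in a yeast strain with a defined alteration affecting DNA damage repair or cell cycle control after compound exposure.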
As to `CCCc1cc(C(=O)OCC)cc(CCC)c1O`, the growth inhibition is -2%.

As to `CC(C)[N+]([O-])(CCCNc1c2ccccc2nc2cccc([N+](=O)[O-])c12)C(C)C`, the growth inhibition was 64%.

Regarding `COc1cc2c3c(cccc3c1)C(=O)N(CCN(C)C)C2=O`, the growth inhibition is -21%.

In the case of `NC(=O)NN=C(CS)CS`, the growth inhibition is 0%.

For the molecule `Cc1ccc(NC(=O)/C(Cl)=C(\Cl)C(=O)O)cc1C`, the growth inhibition is 1%.

In the case of `CCN(CC)CC[n+]1ccc2c(C)c3[nH]c4ccc(O)cc4c3c(C)c2c1`, the growth inhibition was -2%.

Take `CC(CC(C)(C)[N+](C)(C)C)[N+](C)(C)C` (stereo not drawn): the growth inhibition was 2%.

For `COc1ccc(OC)c2cc3ccccc3cc12`, the growth inhibition was -12%.

For `Nc1ncncc1C(C1=C(O)COC1=O)C1=C(O)COC1=O`, the growth inhibition is 3%.

On to `CSC1=NNC(SC)=NN1`, for which the growth inhibition is -5%.

As for `Cc1c(Cl)ccc2c1S(=O)(=O)c1cccc(Cl)c1-2`, the growth inhibition is -10%.

Take `[O-][n+]1c2ccc(O)cc2nc2ccc(Cl)cc21`: the growth inhibition is 4%.

As to `COc1ccc2ccc3ccccc3c2c1C=O`, the growth inhibition was -4%.

In the case of `Nc1ccc2c(c1)C(=O)c1cccc(N)c1C2=O`, the growth inhibition was -4%.

Consider `O=C(c1ccc(Cl)cc1Cl)C(Cl)Cl`, for which the growth inhibition was -14%.

As for `COc1cc(C(=O)/C=C/c2ccccc2O)ccc1O`, the growth inhibition was 8%.

As to `O=Cc1cccc2ccc3ccccc3c12`, the growth inhibition was -1%.

Regarding `O=C(Nc1ccc(Cl)cc1)OCC#CCCl`, the growth inhibition is 93% (active).

As for `Cn1ccnc1Oc1ccc(Cl)cc1`, the growth inhibition is -15%.

As to `c1ccc2c(c1)C(=NCCCN1CCCCCC1)c1cccn1-2`, the growth inhibition was -4%.

As to `C/C(=N\O)C1CC2C=C(C#N)C1N(Cc1ccccc1)C2` (stereo not drawn), the growth inhibition was 1%.

Turning to `O=[N+]([O-])C(=C(Sc1ccccc1)Sc1ccccc1)C(Cl)=C(Cl)Cl`, the growth inhibition is 13%.

Regarding `CCCCCCCCCC/C=C\C(=O)O`, the growth inhibition is -7%.

For `COc1ccc(N=C2C(=O)Nc3ccc(Br)cc32)cc1`, the growth inhibition is 1%.

On to `COc1ccccc1C(=O)OCC1CCCN2CCCCC12` (stereo not drawn), for which the growth inhibition was 10%.

With `CC(C)(Br)C(=O)/C=C/c1ccc(Cl)c(Cl)c1`, the growth inhibition is -1%.

Take `Nc1ccccc1CC(O)C(=O)O` (stereo not drawn): the growth inhibition is -1%.

As to `CC(=O)N/N=C/C(C)(C)C(C)(C)/C=N/NC(C)=O`, the growth inhibition was -6%.

As for `CN(C)c1nc2sc3c(c2c(=O)o1)CCCC3`, the growth inhibition is -3%.

On to `CC(C)OC(=O)Oc1ccccc1OC(=O)OC(C)C`, for which the growth inhibition is -1%.

On to `Cc1ccc(N)c(S)c1`, for which the growth inhibition is -29%.

`O=C(O)c1ccccc1NC(=S)c1ccccc1`: the growth inhibition is -18%.

On to `COC(=O)c1ccc(NCC2=CC(=O)C=CC2=O)cc1O`, for which the growth inhibition was 3%.

Turning to `NC(N)=N/N=C\c1c2ccccc2cc2ccccc12`, the growth inhibition was -25%.

Regarding `COC(=O)CSSCc1ccc([N+](=O)[O-])cc1`, the growth inhibition is -20%.

Turning to `CCS(=O)(=O)c1ccc(/C=C/C=N/NC(=S)NCC(C)C)cc1`, the growth inhibition was -4%.

`N#CC(C(=O)Nc1ccccc1)C1=C(Cl)C(=O)c2ccccc2C1=O` (stereo not drawn): the growth inhibition was 8%.

On to `C[C@H](CCC(=O)NN)[C@H]1CC[C@H]2[C@@H]3CC[C@@H]4C[C@H](O)CC[C@]4(C)[C@H]3CC[C@]12C`, for which the growth inhibition was 2%.

Regarding `CC[n+]1ccc2c(C)c3[nH]c4ccc(O)cc4c3c(C)c2c1`, the growth inhibition was 9%.
